In the supplement of paper PMC10849652:
Of roughly 8,800 targets only a part is listed; those with a hit were picked by preference. About 0.5% of all pairs of compound and target were hits. A number with no mark means an inactive call.

Legend:
Assay in all cases: log2 fold change, soluble protein after heating vs DMSO (PISA); higher = thermal stabilisation; K562 lysate, 10 uM; active = over 0.2 and 3.5 SD of the protein, either way, in both replicates (recomputed)
[1] = compound: C1=CC=C(C=C1)[C@H](COC2=CC3=C(C=C2)NC(=O)N3)NC(=O)C4=CC=CN(C4=O)CC5=CC(=C(C=C5)F)F
Summary of the method: (§1)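 Following dounce homogenisation of K562 pellets in PBS pH 7.4 with 1 mM MgCl2, crude extract at 1 mg/mL protein was incubated for 30 min with 10 μM compound. Aliquots were then heated for 3 min over 48°C-58°C and pooled, NP-40 was added to 0.5% at 4°C, and soluble protein was recovered as the supernatant at 21,000xg for 90 min. Channel-sum-equalised TMTpro 16plex LC-MS/MS quantified this protein. Each value, from duplicates, is a log-two fold change in thermal stability relative to solvent controls.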

[2] = compound: CC1=C(SC2=C1C(=N[C@H](C3=NN=C(N32)C)CC(=O)N)C4=CC=C(C=C4)Cl)C
Summary of the method: as §1

[3] = compound: CC1=C2C(=CC=C1)N=C(N(C2=O)C3=CC=CC=C3C)CN4C=NC5=C(N=CN=C54)N
Summary of the method: as §1

[4] = compound: c1ccc([C@@H]2C[C@H]2NC2CCNCC2)cc1
Summary of the method: as §1

[5] = compound: Cc1sc2c(c1C)C(c1ccc(Cl)cc1)=N[C@@H](CC(=O)OC(C)(C)C)c1nnc(C)n1-2
Summary of the method: as §1

TMEM161B (UniProt Q8NDZ6)
Sequence of UniProt Q8NDZ6 (Q8NDZ6 whole entry, looked up): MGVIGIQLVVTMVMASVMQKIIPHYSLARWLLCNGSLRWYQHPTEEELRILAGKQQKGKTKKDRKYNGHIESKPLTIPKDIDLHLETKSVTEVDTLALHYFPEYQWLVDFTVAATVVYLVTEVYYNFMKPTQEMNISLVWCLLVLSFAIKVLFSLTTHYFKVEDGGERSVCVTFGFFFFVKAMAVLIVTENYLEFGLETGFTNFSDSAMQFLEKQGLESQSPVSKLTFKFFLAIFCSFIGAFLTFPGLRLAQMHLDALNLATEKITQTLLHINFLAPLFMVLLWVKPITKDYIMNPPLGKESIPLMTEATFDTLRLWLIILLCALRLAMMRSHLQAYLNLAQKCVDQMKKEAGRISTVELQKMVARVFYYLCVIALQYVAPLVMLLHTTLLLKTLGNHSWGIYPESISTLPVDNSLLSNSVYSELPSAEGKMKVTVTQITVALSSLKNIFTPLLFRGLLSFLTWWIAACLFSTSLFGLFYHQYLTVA
log2 fold change [1]: -0.07 | log2 fold change [2]: -0.052 | log2 fold change [3]: -0.076 | log2 fold change [4]: -0.025

TRPM4 (UniProt Q8TD43)
Sequence of UniProt Q8TD43 (Q8TD43 whole entry, looked up): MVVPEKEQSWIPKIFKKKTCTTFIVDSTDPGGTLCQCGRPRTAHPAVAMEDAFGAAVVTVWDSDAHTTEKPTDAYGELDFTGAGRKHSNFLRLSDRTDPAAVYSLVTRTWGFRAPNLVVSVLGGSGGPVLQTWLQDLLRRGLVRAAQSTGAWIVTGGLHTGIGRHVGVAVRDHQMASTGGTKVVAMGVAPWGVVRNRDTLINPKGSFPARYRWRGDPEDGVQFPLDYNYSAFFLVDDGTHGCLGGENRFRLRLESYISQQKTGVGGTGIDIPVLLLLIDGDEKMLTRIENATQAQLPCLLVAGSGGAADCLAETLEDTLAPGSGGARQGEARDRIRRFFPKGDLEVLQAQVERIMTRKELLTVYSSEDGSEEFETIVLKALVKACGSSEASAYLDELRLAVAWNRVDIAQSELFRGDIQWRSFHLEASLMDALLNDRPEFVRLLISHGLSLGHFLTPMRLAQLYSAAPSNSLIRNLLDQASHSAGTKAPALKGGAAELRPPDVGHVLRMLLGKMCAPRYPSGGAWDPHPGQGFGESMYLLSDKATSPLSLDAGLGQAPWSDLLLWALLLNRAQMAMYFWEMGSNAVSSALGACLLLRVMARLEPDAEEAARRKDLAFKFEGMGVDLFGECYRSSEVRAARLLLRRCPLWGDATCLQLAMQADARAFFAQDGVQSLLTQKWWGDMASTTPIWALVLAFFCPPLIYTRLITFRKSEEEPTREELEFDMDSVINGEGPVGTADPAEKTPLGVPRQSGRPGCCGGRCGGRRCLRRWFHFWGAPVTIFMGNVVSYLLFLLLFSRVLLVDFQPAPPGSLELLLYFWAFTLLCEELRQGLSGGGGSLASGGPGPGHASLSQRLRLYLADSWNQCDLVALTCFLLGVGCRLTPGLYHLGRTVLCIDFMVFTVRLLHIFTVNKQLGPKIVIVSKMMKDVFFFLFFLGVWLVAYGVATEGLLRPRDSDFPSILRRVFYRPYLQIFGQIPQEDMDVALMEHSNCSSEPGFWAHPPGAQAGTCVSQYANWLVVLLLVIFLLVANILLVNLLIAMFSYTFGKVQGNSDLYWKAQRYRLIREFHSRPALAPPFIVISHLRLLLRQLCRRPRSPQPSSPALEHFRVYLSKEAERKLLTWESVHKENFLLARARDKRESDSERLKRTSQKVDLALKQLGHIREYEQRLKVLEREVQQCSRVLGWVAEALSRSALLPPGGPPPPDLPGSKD
log2 fold change [1]: -0.074 | log2 fold change [2]: 0.114 | log2 fold change [5]: -0.042 | log2 fold change [4]: -0.354

TRIM3 (UniProt O75382)
Sequence of UniProt O75382 (O75382 whole entry, looked up): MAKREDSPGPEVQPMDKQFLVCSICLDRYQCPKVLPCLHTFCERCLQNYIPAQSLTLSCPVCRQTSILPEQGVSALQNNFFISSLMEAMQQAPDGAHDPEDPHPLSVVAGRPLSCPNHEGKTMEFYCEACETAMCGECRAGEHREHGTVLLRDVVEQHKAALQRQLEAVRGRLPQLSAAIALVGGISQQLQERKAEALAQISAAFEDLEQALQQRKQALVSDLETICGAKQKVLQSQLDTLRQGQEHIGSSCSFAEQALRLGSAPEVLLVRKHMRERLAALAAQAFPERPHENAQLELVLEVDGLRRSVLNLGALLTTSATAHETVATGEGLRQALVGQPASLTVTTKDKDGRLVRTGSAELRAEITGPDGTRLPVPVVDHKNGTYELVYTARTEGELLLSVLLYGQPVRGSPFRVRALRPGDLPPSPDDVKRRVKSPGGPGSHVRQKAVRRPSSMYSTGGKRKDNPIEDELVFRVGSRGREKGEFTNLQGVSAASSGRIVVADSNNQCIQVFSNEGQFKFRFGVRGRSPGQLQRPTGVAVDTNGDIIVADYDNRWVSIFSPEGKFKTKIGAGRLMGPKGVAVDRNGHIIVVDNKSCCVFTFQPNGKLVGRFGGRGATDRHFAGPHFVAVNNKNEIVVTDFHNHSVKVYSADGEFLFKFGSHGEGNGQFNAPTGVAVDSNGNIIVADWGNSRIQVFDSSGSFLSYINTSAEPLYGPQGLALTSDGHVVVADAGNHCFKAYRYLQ
log2 fold change [3]: 0.197

TLE3 isoform 5 (UniProt Q04726)
Sequence of UniProt Q04726 (Q04726 whole entry, looked up): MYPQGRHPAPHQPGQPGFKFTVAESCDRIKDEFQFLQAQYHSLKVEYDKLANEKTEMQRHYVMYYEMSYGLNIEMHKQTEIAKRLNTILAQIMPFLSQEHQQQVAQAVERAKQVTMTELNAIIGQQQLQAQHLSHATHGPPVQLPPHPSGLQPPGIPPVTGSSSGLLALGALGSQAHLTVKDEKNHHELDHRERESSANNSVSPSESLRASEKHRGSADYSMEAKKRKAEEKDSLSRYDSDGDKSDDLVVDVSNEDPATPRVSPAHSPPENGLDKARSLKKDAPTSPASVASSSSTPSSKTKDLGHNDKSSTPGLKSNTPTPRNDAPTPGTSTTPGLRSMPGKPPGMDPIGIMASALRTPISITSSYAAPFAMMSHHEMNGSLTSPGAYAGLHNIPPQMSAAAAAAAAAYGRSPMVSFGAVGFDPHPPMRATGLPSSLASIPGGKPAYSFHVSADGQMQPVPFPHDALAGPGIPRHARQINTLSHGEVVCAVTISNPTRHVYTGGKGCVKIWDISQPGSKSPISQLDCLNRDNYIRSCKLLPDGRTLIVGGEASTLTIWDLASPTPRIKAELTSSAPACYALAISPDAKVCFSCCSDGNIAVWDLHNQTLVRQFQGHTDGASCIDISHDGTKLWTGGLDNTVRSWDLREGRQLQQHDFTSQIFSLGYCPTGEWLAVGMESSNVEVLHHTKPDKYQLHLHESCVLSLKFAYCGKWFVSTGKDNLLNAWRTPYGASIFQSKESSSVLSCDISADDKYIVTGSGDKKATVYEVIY
log2 fold change [1]: -0.061 | log2 fold change [2]: -0.454 (active) | log2 fold change [5]: -0.069 | log2 fold change [4]: 0.199

TMEM154 (UniProt Q6P9G4)
log2 fold change [5]: -0.073

TNKS (UniProt O95271)
Sequence of UniProt O95271 (O95271 whole entry, looked up): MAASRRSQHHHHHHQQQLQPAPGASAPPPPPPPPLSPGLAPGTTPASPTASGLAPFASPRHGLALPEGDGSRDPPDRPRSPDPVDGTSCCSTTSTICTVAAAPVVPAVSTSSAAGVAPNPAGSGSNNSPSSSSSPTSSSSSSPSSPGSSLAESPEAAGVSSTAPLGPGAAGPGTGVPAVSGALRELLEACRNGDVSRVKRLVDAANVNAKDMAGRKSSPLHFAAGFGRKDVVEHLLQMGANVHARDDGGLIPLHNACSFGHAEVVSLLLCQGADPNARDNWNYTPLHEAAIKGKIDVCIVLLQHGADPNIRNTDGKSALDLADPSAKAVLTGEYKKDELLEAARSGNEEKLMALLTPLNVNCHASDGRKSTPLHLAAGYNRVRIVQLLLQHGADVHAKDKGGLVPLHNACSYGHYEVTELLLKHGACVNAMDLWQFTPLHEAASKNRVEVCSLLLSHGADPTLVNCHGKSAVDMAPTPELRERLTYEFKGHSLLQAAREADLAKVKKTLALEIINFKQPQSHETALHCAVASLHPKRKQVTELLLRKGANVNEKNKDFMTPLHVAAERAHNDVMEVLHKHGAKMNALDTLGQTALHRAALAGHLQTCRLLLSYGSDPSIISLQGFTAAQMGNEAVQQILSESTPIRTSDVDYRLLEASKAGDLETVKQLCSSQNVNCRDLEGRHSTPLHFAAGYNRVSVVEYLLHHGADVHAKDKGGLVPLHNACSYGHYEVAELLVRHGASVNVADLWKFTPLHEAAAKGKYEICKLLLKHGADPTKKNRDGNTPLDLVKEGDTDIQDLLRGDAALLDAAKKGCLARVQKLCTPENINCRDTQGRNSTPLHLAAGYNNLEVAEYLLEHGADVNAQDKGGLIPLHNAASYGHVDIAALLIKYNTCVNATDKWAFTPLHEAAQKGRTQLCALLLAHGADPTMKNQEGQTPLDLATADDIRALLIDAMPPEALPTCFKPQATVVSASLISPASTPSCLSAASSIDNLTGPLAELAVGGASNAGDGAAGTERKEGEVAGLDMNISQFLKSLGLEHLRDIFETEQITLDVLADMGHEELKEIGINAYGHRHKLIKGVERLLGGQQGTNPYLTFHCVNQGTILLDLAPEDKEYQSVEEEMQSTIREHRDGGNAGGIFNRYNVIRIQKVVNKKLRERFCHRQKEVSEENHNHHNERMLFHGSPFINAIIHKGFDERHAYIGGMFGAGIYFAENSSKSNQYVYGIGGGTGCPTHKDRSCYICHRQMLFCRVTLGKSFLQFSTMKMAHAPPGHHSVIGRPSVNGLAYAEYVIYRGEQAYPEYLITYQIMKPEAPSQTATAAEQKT
log2 fold change [3]: 0.023 | log2 fold change [5]: 0.039 | log2 fold change [4]: -0.035

TSPAN3 (UniProt O60637)
Sequence of UniProt O60637 (O60637 whole entry, looked up): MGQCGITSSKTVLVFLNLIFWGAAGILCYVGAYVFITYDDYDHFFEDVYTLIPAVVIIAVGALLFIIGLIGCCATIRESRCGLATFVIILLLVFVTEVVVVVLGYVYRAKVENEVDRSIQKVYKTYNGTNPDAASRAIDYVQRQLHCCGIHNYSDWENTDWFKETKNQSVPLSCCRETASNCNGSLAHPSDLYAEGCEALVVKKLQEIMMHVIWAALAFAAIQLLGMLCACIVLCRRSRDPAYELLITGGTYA
log2 fold change [3]: 0.174 | log2 fold change [5]: 0.006 | log2 fold change [4]: 0.16

TFPT (UniProt P0C1Z6)
Sequence of UniProt P0C1Z6 (P0C1Z6 whole entry, looked up): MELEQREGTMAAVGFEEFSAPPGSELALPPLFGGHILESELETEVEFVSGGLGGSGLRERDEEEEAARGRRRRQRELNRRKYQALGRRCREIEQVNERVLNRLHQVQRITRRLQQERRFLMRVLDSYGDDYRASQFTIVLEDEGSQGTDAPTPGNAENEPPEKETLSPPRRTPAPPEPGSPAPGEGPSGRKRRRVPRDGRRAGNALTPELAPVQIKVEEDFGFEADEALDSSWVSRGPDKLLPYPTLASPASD
log2 fold change [1]: -0.176 | log2 fold change [2]: -0.078 | log2 fold change [5]: -0.052

TUBA4A (UniProt C9JQ00)
log2 fold change [1]: -0.111 | log2 fold change [2]: -0.225 | log2 fold change [4]: 0.056
